# Compounds with a hit are over-represented: about 9.4% of the library has one in this group of screens.
# FLuc modulator = counter-screen for miR-21 project: firefly luciferase inhibitors or activators; purified FLuc, Km substrates, luminescence inhibition; P08659; Potency, µM (series often up to 57.5 µM), inactives show top-dose activity change, negative = inhibition, most hits filed as inhibitors; 360,000 compounds, 6.9% hits;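 further: plate controls were vehicle for no effect and reference inhibitor for full effect; nearly all actives have a fitted effect of over 55% in size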
# Target sequence (P08659 whole entry, looked up): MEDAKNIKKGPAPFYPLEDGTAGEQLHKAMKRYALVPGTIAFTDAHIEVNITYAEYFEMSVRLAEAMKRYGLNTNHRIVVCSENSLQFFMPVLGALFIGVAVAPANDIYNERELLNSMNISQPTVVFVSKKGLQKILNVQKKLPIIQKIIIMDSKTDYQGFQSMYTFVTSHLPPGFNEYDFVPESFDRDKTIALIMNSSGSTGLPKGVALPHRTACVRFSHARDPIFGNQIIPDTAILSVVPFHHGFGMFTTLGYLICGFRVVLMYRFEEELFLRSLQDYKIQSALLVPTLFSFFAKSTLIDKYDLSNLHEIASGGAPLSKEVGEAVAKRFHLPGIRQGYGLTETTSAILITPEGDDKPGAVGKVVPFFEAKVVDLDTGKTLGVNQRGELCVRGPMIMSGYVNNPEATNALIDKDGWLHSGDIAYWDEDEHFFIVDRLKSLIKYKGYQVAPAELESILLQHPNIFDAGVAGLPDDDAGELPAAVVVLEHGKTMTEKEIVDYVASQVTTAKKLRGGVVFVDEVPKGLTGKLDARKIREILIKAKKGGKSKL
#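 Biochemical qHTS of compounds, final roughly 60 µM downward over six points, against 10 nM purified firefly luciferase using Km concentrations of substrates (10 uM D-luciferin, 10 uM ATP) in Tris acetate pH 7.5 buffer; luminescence output.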
# NPC1 prom act = activators of NPC1 promoter; Huh7 NPC1 promoter luciferase reporter, 24 h; Potency, µM (top dose mostly 9.22 µM), for inactives: at the top dose activation, hits mostly activators; 320,000 compounds, 2.4% hits; further: % of control where 0% means no effect; nearly all actives have a fitted effect of over 60% in size
#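 Quantitative HTS used a cell-based reporter: Huh7 cells stably bearing the NPC1 promoter upstream of luciferase were treated with compounds for 24 h, and promoter activation was read as luminescence.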
# SMN2 splice enh = enhancers of SMN2 splice variant expression; Potency, µM (titrated, usually from 46.1 µM), for inactives: top-dose activity change, positive = activation, most hits filed as activators; 210,000 compounds, 2.8% hits; HEK293 SMN2-luciferase splicing reporter, luminescence, 30-36 h; AID 1458; further: % of control where 0% means no effect; nearly all actives have a fitted effect of over 55% in size
#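 qHTS luciferase splicing reporter: luminescence rises when SMN2 exon 7 is included in transfected HEK293 cells. Compound exposure lasted 30-36 h at 37C, with 4.5 mM final sodium butyrate as control, followed by a ONE-Glo read.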
# Rab9 prom act = activators of Rab9 promoter; Huh7 Rab9 promoter-luciferase reporter, luminescence, 24 h; AID 485297; Potency, µM (series often up to 9.22 µM), for inactives: at the top dose activation, negative = inhibition, usual class: activators; 320,000 compounds, 2.8% hits; further: % of control where 0% means no effect; nearly all actives have a fitted effect of over 60% in size
#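 Luminescence from Amplite-detected luciferase (10 minutes, ambient) reports Rab9 promoter activation. Before that, stable Rab9-luciferase Huh7 cells (1500/well, reduced-serum OP-MEM I plus 10% FBS) were exposed to compound for 24 hours at 37C.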
# ELG1 DNA repair = blocks ELG1-dependent DNA repair in HEK293T cells. HEK293T ELG1-luciferase reporter, luminescence, 16 h; DNA damage induced by 5-fluorouridine. Potency, µM (titrated, usually from 46.1 µM), for the others: at the highest dose activity change, negative = inhibition, usual class: inhibitors. 330,000 compounds, 2.3% hits; further: on the % scale 0 is the no-effect control and ±100 the full control effect; nearly all actives have a fitted effect of over 55% in size
#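 Reporter activity after DNA damage by 5-fluorouridine is monitored. Compound-treated cells incubate 16 hr at 37 °C, then ONE-Glo is added for 30 min before luminescence reading.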
# ELG1 genotox = genotoxicity induction in ELG1-luciferase HEK293T cells. HEK293T ELG1-luciferase reporter, luminescence, 16 h. Potency, µM (titrated, usually from 46 µM), for the others: top-dose activity change, positive = activation, hits mostly activators. 330,000 compounds, 1.3% hits; further: % of control where 0% means no effect; nearly all actives have a fitted effect of over 60% in size
#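 16 hr compound incubation (37 °C, 5% CO2) of HEK293T cells carrying luciferase-tagged ELG1; luciferase then measured by ONE-Glo luminescence after 30 min at RT.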
# Numbers without * were called inactive; ? = inconclusive; · = no result given; [ ] = another dose, or the depositor's remark. The call rests on the fitted dose curve; in most records, active means well fitted curve in the direction sought with a large enough effect; inconclusive means small, poorly fitted or top-dose-only effect, or another doubt; inactive means no such curve, though single readings can be large; an effect the other way counts as inactive or inconclusive. Potency means the concentration at half of the fitted maximal effect.
SMILES,FLuc modulator,NPC1 prom act,SMN2 splice enh,Rab9 prom act,ELG1 DNA repair,ELG1 genotox
CCc1ccc(/C=C2\SC(N3CCCC3)=NC2=O)cc1,17µM*,-1%,-38%,-5%,-14%,3%
COCc1cc(=O)[nH]c(Nc2nc3ccccc3o2)n1,?,?,-37%,26%,?,?
O=C(CN(Cc1ccco1)C(=O)CNS(=O)(=O)c1ccccc1)NCc1ccc(F)cc1,6%,16%,-5%,20%,0%,18µM*
Cc1cc(C)nc(NC(=O)/C=C/c2ccc(Cl)cc2Cl)c1,7.6µM*,?,10%,3.5µM*,?,?
COc1cccc(NC(=O)CSc2ccccn2)c1,15µM*,?,?,?,?,?
CCN1CCN(C(=O)c2ccc3c(c2)N(Cc2c(F)cccc2Cl)C(=O)c2ccccc2S3)CC1,0%,·,-12%,·,·,·
Nc1nonc1C(=Nc1ccccc1)NO,3%,20%,1%,4%,26%,1%
COCC(=O)N1CCc2nc(-c3ccc(OC)cc3C)c3c(c2C1)CO[C@@H](c1ccccc1)C3,·,·,-2%[9.22 µM],·,·,·
CCOC(=O)c1cccc(NC(=O)c2ccc3c(Cl)c4c(nc3c2)CCC4)c1,0.3µM*,·,8%,·,·,·
CC(=O)Nc1ccc(S(=O)(=O)N2CCC(C(=O)c3ccc(Cl)cc3)CC2)cc1,0%,-9%,·,-2%,18µM*,-28%
[O-][n+]1c(/C=C/c2ccccc2)ccc2ccccc21,0.85µM*,4µM*,·,2.8µM*,?,6.5µM*
CCN(CC)c1cc2c(cc1F)c(=O)c(S(=O)(=O)c1ccc(OC)cc1)cn2Cc1ccccc1,-7%,·,·,·,·,·
COc1ccc(/C=N/Nc2cc(C)nc(N)n2)cc1,19µM*,11%,?,7%,?,17%
Cc1nc2ccc(S(=O)(=O)N(CC(=O)Nc3cccc(Cl)c3)Cc3ccccc3)cc2s1,-10%,·,·,·,·,·
COC(=O)CSc1nc2cc3c(cc2cc1C#N)OCO3,-6%,0.89µM*,10µM*,0.79µM*,?,?
O=C(O)CC12C[C@H]3C[C@@H](CC(O)(C3)C1)C2,·,·,-11%[9.22 µM],·,·,·
CCOc1ccc(/C=N/Nc2ccccn2)cc1,1.2µM*,1.3µM*,1.6µM*,0.5µM*,?,2.3µM*
COc1ccccc1OCCSc1nnnn1-c1ccc(C)cc1,17µM*,15%,?,-5%,?,?
Cc1ccc(NC(=O)c2ccc(C(=O)c3ccccc3)cc2)nc1,19µM*,30%,·,28%,?,?
O=C(c1ccccc1)c1nnc(-c2ccccc2F)o1,0.54µM*,16%,26%,24%,?,16µM*
Cc1ccc(-c2nc3cccnc3s2)cc1NC(=O)Cc1ccccc1,1.1µM*,·,·,·,·,·
c1ccc(OCCSc2nnnn2-c2ccccc2)cc1,2.7µM*,2.5µM*,16µM*,0.89µM*,?,3.7µM*
Cc1ccnc(NC(=O)CCC2CCCCC2)c1,11µM*,?,?,?,?,8.2µM*
COc1ccc(C(=O)Nc2cc(C(C)C)c(O)c(S(=O)(=O)c3ccc(Cl)cc3)c2C)cc1,?,·,11µM*,·,·,·
COc1ccc(N=NC2=C(O)CC(C)(C)CC2=O)cc1,13µM*,3.5µM*,?,16%,?,?
SMILES,FLuc modulator,NPC1 prom act,SMN2 splice enh,Rab9 prom act,ELG1 DNA repair,ELG1 genotox
C#CCSc1nc(-c2cccs2)ccc1C#N,1%,1%,16%,-2%,-19%,0%
O=c1[nH]c(C2CCN(S(=O)(=O)Cc3ccccc3)CC2)nc2c1nnn2Cc1ccccc1,-1%,-4%,·,-4%,23µM*,-16%
Cc1ccn2c(=O)nc(SCC(=O)c3ccc(Cl)cc3)nc2c1,-14%,0%,·,2%,?,?
CC1CCCN(C(=O)c2ccc(-c3ccccc3Cl)o2)C1 (stereo not drawn),8.5µM*,3.5µM*,·,2.5µM*,?,15µM*
COc1ccc(C(=O)O/N=C(\N)c2ccccc2Cl)cc1OC,?,-1%,·,-2%,?,?
Cc1cc(C(=O)CN2C(=O)c3cccc(N)c3C2=O)c(C)n1Cc1cccs1,1.1µM*,1.3µM*,8.9µM*,1.1µM*,?,2.9µM*
Nn1c(SCc2cn3cc(Cl)ccc3n2)nnc1-c1ccncc1,1%,2%,5%,2%,-1%,-3%
CCOC(=O)c1cc2c(nc1N)CCCC2,-3%,0%,·,7%,0%,0%
Cc1nnc(Nc2ccc(Cl)cc2)s1,?,-5%,·,0%,18%,3%
Cc1ccc2cc(CN(CC3CCCO3)S(=O)(=O)c3c(C)ccc4nsnc34)c(=O)[nH]c2c1 (stereo not drawn),4%,-2%,2%,-3%,-9%,3%
CCOc1ccc2nc(NC(=O)Cn3[nH]c(=O)c4ccccc4c3=O)sc2c1,15µM*,?,·,?,?,?
Cc1cccc2nc(CSCc3ccco3)cn12,7.6µM*,1.1µM*,11µM*,2.2µM*,?,?
CCS(=O)(=O)N1CCc2cc(C(=O)N3CCN(c4ccccc4)CC3)ccc21,2%,·,·,·,·,·
CCCn1c(-c2nonc2N)nc2ccccc21,0%,-1%,-12%,2%,16µM*,-11%
O=C(O)/C(Cc1cn[nH]n1)=N\O,·,·,-12%[9.22 µM],·,·,·
CCOc1ccc(-c2cc(C(F)(F)F)c(C#N)c(SCC(=O)Nc3ccccc3)n2)cc1,-1%,·,3%,·,·,·
CCc1ccc(NC(=O)Cn2ccn(-c3ccc(C)c(C)c3)c(=O)c2=O)cc1,-1%,·,·,·,·,·
Clc1ccc2nc(CSc3nc4ccccc4o3)cn2c1,1.9µM*,0.89µM*,18µM*,1µM*,?,2.6µM*
CCOCC(O)CNC(=O)c1ccc2nc(Cc3ccc(OC)c(OC)c3)oc2c1 (stereo not drawn),-4%,?,·,-3%,-8%,1%
Cc1nn2c(N3CCN(C)CC3)c3c(nc2c1-c1ccccc1)CCCC3,2%,-4%,·,-4%,-1%,1%
COc1cccc(Nc2nc3ccccc3nc2NS(=O)(=O)c2ccc(NC(C)=O)cc2)c1,24µM*,-3%,·,-5%,20%,16%
CCOc1ccc(S(=O)(=O)n2cc(-c3ccc(F)cc3)c(N)n2)cc1,-1%,4%,-6%,1%,-3%,-4%
Cc1ccc(CCNC(=O)c2ccc(CSCc3ccc(C)cc3)o2)cc1,-15%,·,·,·,·,·
